Screening results from PubChem.
PABP FP inh: blocks human PABP binding to poly(A) RNA | P11940 | fluorescence polarization | calls only at 35 µM | 290,000 compounds, 1% hits;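 also: calls also rest on retests at 20 µM and on dose response follow-up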
PABP1 MLLE inh: inhibitors of microRNA-mediated deadenylation, human PABP1 MLLE binding; P11940; GST-MLLE / FITC-PAM2 fluorescence polarization; inhibition, % at 20 µM; 360,000 compounds, 0.36% hits; AID 588489; in the data active = inhibition above about 35%, passing the limit was not always enough;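 also: plate controls were DMSO wells with GST-MLLE for no effect and wells lacking GST-MLLE protein for full effect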
eIF4H FP inh: inhibitors of RNA binding by human eIF4H | eIF4H fluorescence polarization binding assay | inhibition, % at 35 µM | 290,000 compounds, 0.94% hits | Q15056;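 also: calls also rest on retests at 20 µM and on dose response follow-up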
A3A deaminase: human APOBEC3A DNA deaminase inhibition | P31941 | recombinant A3A, FAM/TAMRA ssDNA deamination fluorescence | inhibition, % at 20 µM | 330,000 compounds, 0.41% hits;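 active = at least 40% inhibition at 20 µM here, with at most 30% in a related deaminase screen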;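 also: plate controls were A3A with DMSO for no effect and wells lacking A3A enzyme for full effect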
Target sequence (P31941 whole entry, looked up): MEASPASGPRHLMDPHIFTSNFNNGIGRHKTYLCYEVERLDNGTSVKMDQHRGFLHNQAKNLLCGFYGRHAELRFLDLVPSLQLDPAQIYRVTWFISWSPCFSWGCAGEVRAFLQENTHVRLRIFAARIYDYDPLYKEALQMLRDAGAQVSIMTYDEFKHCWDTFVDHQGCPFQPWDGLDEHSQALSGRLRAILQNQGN
A3G deaminase: APOBEC3G (human) deaminase inhibition; 330,000 compounds, 0.28% hits; AID 493012; inhibition, % at 20 µM; recombinant A3G, ssDNA deamination FAM/TAMRA fluorescence;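 active = inhibition of at least 40% at 20 µM, with no more than 30% in the related APOBEC3A deaminase screen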;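 also: plate controls were DMSO wells with A3G for no effect and wells lacking A3G enzyme for full effect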
Target sequence (Q9HC16 whole entry, looked up): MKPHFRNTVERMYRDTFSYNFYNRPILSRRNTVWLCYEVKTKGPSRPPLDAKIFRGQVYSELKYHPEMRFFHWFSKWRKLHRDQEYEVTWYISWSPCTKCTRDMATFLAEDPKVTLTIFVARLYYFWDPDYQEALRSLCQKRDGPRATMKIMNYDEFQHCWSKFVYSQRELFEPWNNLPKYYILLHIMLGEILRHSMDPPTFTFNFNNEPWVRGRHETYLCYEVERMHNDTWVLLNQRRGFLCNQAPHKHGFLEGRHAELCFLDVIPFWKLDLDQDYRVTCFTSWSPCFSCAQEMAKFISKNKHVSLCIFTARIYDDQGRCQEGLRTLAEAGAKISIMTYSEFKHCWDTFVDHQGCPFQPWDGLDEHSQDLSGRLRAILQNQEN
PHOSPHO1 block: blocks human PHOSPHO1 phosphatase activity; 290,000 compounds, 1.1% hits; inhibition, % at 13.3 µM; recombinant PHOSPHO1, absorbance phosphatase assay; Q8TCT1; in the data active = inhibition above about 60%
* = called active by the depositor; i = inactive; ? = inconclusive; nt = no result shown; + = active, no number. Rows were chosen to be rich in hits. Some 2.6% of all compounds tested hit in one or more screens of this group. Unless noted, no rule for the calls is given here.

SMILES	PABP FP inh	PABP1 MLLE inh	eIF4H FP inh	A3A deaminase	A3G deaminase	PHOSPHO1 block
CCCCC1=CC2=CC(=O)C(C)(OC(=O)CC)C(=O)C2=CN1c1ccccc1 (stereo not given)	+	3	83	-1	-4	4
Cc1ccc(S(=O)(=O)CCC(=O)Nc2cccc(C)c2)cc1	i	-14	-5	-1	-7	1
Cc1ccc(C(=O)NCCn2c(N)c(C#N)c3nc4ccccc4nc32)cc1	+	-12	56*	1	-3	-3
O=C(N/N=C/c1cc2c(cc1[N+](=O)[O-])OCO2)c1cccnc1	+	0	85*	5	-1	-25
COC(=O)c1cccc(N2CCCC2=O)c1	i	7	-6	-6	-5	-10
COc1ccc(NC(=O)C2Cc3ccccc3CN2C(=O)c2ccccc2)cn1 (stereo not given)	?	71*	?	-1	0	-4
NS(=O)(=O)c1ccc(NC(=S)N2CCN(C(=O)C3CCCO3)CC2)cc1 (stereo not given)	i	25	-11	-1	9	-57
Cc1ccc(NC(=O)c2ncn(CC(=O)NCC(C)c3ccccc3)n2)cc1C (stereo not given)	nt	-8	nt	3	2	nt
CC1Cc2c([nH]c3ccccc23)C(=O)N1 (stereo not given)	i	-14	6	-2	0	nt
O=C(CSc1n[nH]c(-c2ccccc2Br)n1)NCCN1C(=O)CSC1=O	i	-2	+	7	-5	-21
CCN(CC)c1ccc(NC(=O)c2ccc(S(=O)(=O)N3CCOCC3)cc2)cc1	nt	1	nt	-5	-8	nt
COc1cc(C(=S)N(C)C)ccc1O	i	26	-19	3	37	69*
CCN(CC)CCN1C(=O)C(=O)/C(=C(/O)c2ccc(Cl)cc2)C1c1ccncc1 (stereo not given)	i	2	7	nt	nt	-1
CC1CN(CC(=O)N2CCc3[nH]c4ccccc4c3C2)CC(C)O1 (stereo not given)	i	19	15	9	5	19
COC(=O)C(Cc1ccccc1)NC(=O)c1cc(=O)[nH]c2ccccc12 (stereo not given)	i	11	-8	-3	-5	-3
Cc1ccc(F)c(S(=O)(=O)NC(=O)C2(C)CCN2C(=O)Cc2ccc(-c3ccccc3)cc2)c1 (stereo not given)	nt	4	nt	nt	nt	nt
CCOC(=O)CN1C(=O)N[C@@H](c2cccs2)C(C(=O)OC)=C1C	nt	4	nt	1	3	nt
O=C(c1ccc(N2CCN(S(=O)(=O)c3ccccc3)CC2)c([N+](=O)[O-])c1)N1CCOCC1	i	0	-8	-2	-1	-12
O=C(CSc1nc2[nH]ncc2c(=O)[nH]1)Nc1ccccc1	i	12	4	21	-5	9
Cc1ccc(C)c(N2C(=O)C3C4C=CC(CC4)C3C2=O)c1 (stereo not given)	i	-4	14	-1	-2	44
Cc1ccccc1OC(=O)n1c(=S)oc2cc(Cl)ccc21	i	-60	-2	nt	nt	103*
Cc1cc2cc(CNC(=O)c3ccco3)ccc2n1C	+	37	53*	15	23	-14
CCOc1cc(/C=N/NC(=O)c2cc(-c3cccnc3)nc3ccccc23)ccc1O	i	-6	-4	3	-9	-31
COC(=O)c1ccc(CSc2ccccc2NC(=S)Nc2cccc(SC)c2)o1	nt	30	nt	nt	nt	nt
Cc1cc(C(=O)CSc2nnc(-c3ccccc3)o2)c(C)n1CC1COc2ccccc2O1 (stereo not given)	?	-66	?	-2	-4	-35
SMILES	PABP FP inh	PABP1 MLLE inh	eIF4H FP inh	A3A deaminase	A3G deaminase	PHOSPHO1 block
O=C(Nc1c2c(nn1-c1ccccc1)CS(=O)(=O)C2)C1CC1	nt	6	nt	nt	nt	nt
O=C(NCc1ccc(Cl)cc1)[C@@H]1CCCN1S(=O)(=O)c1ccc(Cl)cc1	nt	-5	nt	-6	-8	nt
c1ccc(Cn2c(SCc3cn4cccnc4n3)nnc2-c2ccco2)cc1	i	-43	1	-2	-1	42
CCOc1ccc(CCNC(=O)COC(=O)/C=C/c2ccco2)cc1OCC	i	7	5	5	0	-21
Cc1sc2ncnc(NCC3CCCO3)c2c1C (stereo not given)	i	-8	3	-3	-3	60*
Nn1c(SCC(=O)NC(=O)NCc2ccco2)nnc1-c1ccc(OC(F)F)cc1	i	-116	98	33	15	93*
CC1(C)Cc2c(c(N3CCOCC3)nc3sc4c(N5CCOCC5)nnnc4c23)CS1	i	nt	2	4	-4	11
Nc1cc(N)c(OCC(F)(F)F)cc1OCC(F)(F)F	+	18	106*	2	8	16
Cc1cc(C)c(S(=O)(=O)/N=C2/C=C(Sc3ncn[nH]3)C(=O)c3ccccc32)cc1C	i	45*	7	nt	nt	69*
O=[N+]([O-])c1cccc(S(=O)(=O)NCC2CC3CCC2C3)c1 (stereo not given)	i	7	-4	-4	-6	3
COc1ccc(S(=O)(=O)/N=C2/NC(=O)/C(=C\c3ccco3)S2)cc1	i	13	90	90	62	5
CCC(=O)N1CCN(c2ccc(NC(=O)c3ccccc3)cc2)CC1	i	-14	12	-4	-8	63*
Cc1ccc(-c2cc(C(=O)NCc3ccco3)c3ccccc3n2)o1	+	16	86*	75	70	-20
Cc1ccc(C(=O)NNC(=O)CCCCC(=O)NNC(=O)c2ccc(C)cc2)cc1	i	-1	1	10	-2	35
Cc1cc(O)cc(O)c1/C=N/NC(=O)c1ccc2c(c1)OCCO2	nt	49*	nt	nt	nt	nt
Cc1ccnc(SC2CC(=O)N(c3ccc([N+](=O)[O-])cc3)C2=O)n1 (stereo not given)	i	39*	-6	-4	-3	34
CC(C)(C)OC(=O)C(Cc1ccc(OC(C)(C)C)cc1)NC(=O)CNC(=O)CNC(=O)OCc1ccccc1 (stereo not given)	i	11	+	1	-3	-6
Nc1nc(-c2ccccn2)nc(N)c1Cc1ccc(Cl)cc1Cl	i	-8	70*	-1	-5	33
CCc1ccc(C(=O)NC(=S)Nc2ccc(N3CCOCC3)cc2)cc1	i	40*	-1	-2	0	23
COc1ccc(C2CC(=O)N3CN(c4ccccc4F)CSC3=C2C#N)cc1OC (stereo not given)	i	-17	14	-3	46*	90*
CCOC(=O)Cn1c2c(c(=N)c3c1CCC3)CCCC2	i	-15	2	-3	-6	3
COc1ccc(C(=O)N2CCCC(C(=O)O)C2)c2ccccc12 (stereo not given)	i	4	0	-2	-5	30
Cc1cc(=O)[nH]c2ccc(S(=O)(=O)NCc3ccccc3)cc12	i	7	2	2	0	63*
Fc1cccc(CN2CCN(c3nc4nonc4nc3NC3CC3)CC2)c1	+	12	90*	-5	-7	56
COc1ccc(NC(=O)c2ccc(COCC(F)(F)C(F)F)cc2)cc1	+	-1	+	6	4	-4
